Measured values from PubChem BioAssay AID1814 (Broad Institute, 2009).
The whole screen tested about 300,000 compounds, of which about 22,000 (7.3%) were called active. Inconclusive results (about 2%) are left out. Rule as the data show it: active = activity score below about -60%; inconclusive = mostly about -28% to -61%; inactive = positive scores. This excerpt belongs to a sample that is enriched for actives.

Experiment: Activators working through SNCA 5'UTR binding (MLPCN) (AID 1814)
Settings: alpha-synuclein 5'UTR reporter, activators screen; active compounds read low; tested at 7.5 µM

Row | SMILES | activity score
1 | COc1cc(SC)ccc1C(=O)NCCOc1ccccc1Cl | -151% (active)
2 | CN1CCN(C2Cc3ccc(Cl)cc3Sc3ccc(F)cc32)CC1 (configuration not stated) | 104% (inactive)
3 | O=[N+]([O-])c1cccc(Nc2c3ccccc3nc3ccccc23)c1 | -124% (active)
4 | C/C(=C\c1ccco1)CN1CCC(N2CCC(C(=O)N3CCOCC3)CC2)CC1 | -135% (active)
5 | COc1ccc2[nH]c(=O)c(-c3noc(-c4ccc(F)cc4)n3)cc2c1 | -111% (active)
6 | O=C(NCc1ccco1)c1sc2cccc(F)c2c1Cl | -99.4% (active)
7 | O=c1c(-c2cccc(Cl)c2)c[nH]n1-c1ccccc1 | -74.9% (active)
8 | O=C(NCc1cccnc1)C(=O)Nc1nc(-c2ccccc2)cs1 | -99% (active)
9 | Brc1ccc(-c2noc(-c3ccccc3)n2)o1 | -80.6% (active)
10 | CC[C@]1(O)C[C@@H]2CN(CCc3c([nH]c4ccccc34)[C@@](C(=O)OC)(c3cc4c(cc3OC)N(C)[C@H]3[C@@](O)(C(=O)OC)[C@H](OC(C)=O)[C@]5(CC)C=CCN6CC[C@]43[C@@H]65)C2)C1 | 77.2% (inactive)
11 | Oc1c(Br)cccc1/C=N/Nc1c(F)c(F)c(F)c(F)c1F | -72.3% (active)
12 | COc1ccccc1N1CCN(C(=O)c2cc(=O)c3cc(C)cc(C)c3o2)CC1 | 78.3% (inactive)
13 | N#CC(=C1SC=CS1)c1nc(-c2ccccc2)cs1 | -305% (active)
14 | CC1CCCC(NC(=O)c2cccc(N3CCCC3=O)c2)C1C (configuration not stated) | -74.5% (active)
15 | c1ccc(CCc2nc(-c3ccncc3)no2)cc1 | -99% (active)
16 | CCc1nonc1NC(=O)c1oc2ccc(Cl)cc2c1C | -90.7% (active)

Row | SMILES | activity score
17 | O=C(c1ccc(Cl)cc1)N1N=C(c2ccccn2)CC1(O)C(F)(F)F (configuration not stated) | 68.6% (inactive)
18 | COc1cc(/C=C(\C#N)c2nc3ccccc3[nH]2)ccc1O | -152% (active)
19 | COc1cccc(C(=O)Nc2ccc(NC(=O)c3ccco3)cn2)c1 | -135% (active)
20 | CCN1CCN(c2ccc(NC(=O)c3cnccn3)cc2)CC1 | -97.4% (active)
21 | CC(Cc1cccs1)NC(=O)NC1CCCCC1 (configuration not stated) | -95.9% (active)
22 | Nc1c(C(=O)NCc2ccccc2)sc2nc3c(cc12)C(=O)CCC3 | -63.1% (active)
23 | O=C(NCCNc1ccccc1[N+](=O)[O-])c1ccccc1F | -168% (active)
24 | CCc1ccc(-c2cc(C(=O)NCc3ccco3)c3ccccc3n2)s1 | -123% (active)
25 | Cc1ccc(NC(=O)Nc2cccc(C(F)(F)F)c2)nc1 | -115% (active)
26 | Nc1nonc1-c1noc(-c2ccc(Br)o2)n1 | -80.6% (active)
27 | Cc1nn2c3cc(N4CCOCC4)ccc3nc2c2ccccc12 | -149% (active)
28 | COc1cccc(/C=N/Nc2cc(C)nc(-c3ccccc3O)n2)c1O | 82.8% (inactive)
29 | Cc1ccccc1OCC(=O)Nc1ccc2c(c1)ncn2C | -256% (active)
30 | COc1cc(/C=N/Nc2nc3ccccc3s2)ccc1O | -82.9% (active)
31 | O=S(=O)(c1ccc(Br)cc1)N1CCC(c2nc3ccccc3[nH]2)CC1 | 78.3% (inactive)
32 | Cc1cc(O)c(NC(=O)c2ccc(C)c([N+](=O)[O-])c2)cc1C | -110% (active)
